The full list was thinned out, with hits kept by preference.
CBFb-RUNX1 inh – CBF-beta/RUNX1 interaction disruption. 230,000 tested, under 10 active. Q01196+Q13951. AlphaScreen CBFb-His/RUNX1-biotin binding, biochemical. Potency, µM (doses to about 59.8 µM), inactives show top-dose activity, negative = inhibition, hits mostly inhibitors; note: % of control where 0% means no effect
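Compounds were screened at multiple concentrations against a preformed CBF-beta(His)/RUNX1(biotin) complex (30 nM of each) for 15 min at room temperature, followed by 90 min with nickel and streptavidin beads and AlphaScreen reading.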
Apoferritin bind – candidate novel general anesthetic via apoferritin binding. P02791. apoferritin/1-aminoanthracene competitive binding, fluorescence. Potency, µM (titrated, usually from 77.5 µM), inactives show at the highest dose activity change, negative = displacement, hits mostly inhibitors. hit rate 0.074% among 350,000; note: potency is the fitted concentration of half-maximal effect; % is set by controls: 0 for no effect and ±100 for the full control effect; nearly all actives have a fitted effect of over 20% in size
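Steps: apoferritin (10 uM) was premixed with half-saturated 1-AMA in PBS, compounds were pin-transferred, plates stood 10 min at room temperature, fluorescence was read at 380/535 nm, and curves were fitted with a Hill equation.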
N370S GC mod – inhibitors or activators of N370S glucocerebrosidase for Gaucher disease. hit rate 0.092% among 330,000. P04062. N370S GC spleen homogenate, 4MU-glucoside fluorescence. AID 2101. Potency, µM (highest dose often 59.4 µM), for inactives: at the top dose activity change, negative = inhibition, most hits filed as inhibitors;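 note: potency is the fitted concentration of half-maximal effect; 0% = full enzyme activity and -100% = no enzyme basal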
a7 integrin act – integrin-mediated muscular dystrophy alleviation activation; Potency, µM (series often up to 38.3 µM), without a hit: at the top dose activation, most hits filed as activators; alpha7betagal myoblasts, beta-gal FDG fluorescence, 48 h; hit rate 0.064% among 350,000;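 note: potency is the fitted concentration of half-maximal effect; 100% = response of the positive control SU9516; nearly all actives have a fitted effect of over 60% in size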
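alpha7betagal+/- myoblasts (passage 13, 250/well) treated 48 h at 37C with compounds at 1:260 dilution of DMSO stock. Lysed, then beta-galactosidase activity read as FDG fluorescence (ex 480/em 540) after 30 min, with pre-read for autofluorescence.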
Glioma ERSR ind – inducers of ER stress response in human glioma cells; Potency, µM, without a hit: top-dose activation, actives largely listed as activators; U87-MG GRP78 promoter luciferase reporter, 16 h; hit rate 0.02% among 420,000; AID 602332; note: potency is the fitted concentration of half-maximal effect; series mostly up to about 76 µM; % of control where 0% means no effect; nearly all actives have a fitted effect of over 35% in size
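Stably transfected U87-MG glioma cells carrying a GRP78-based luciferase sensor; 16 h compound incubation. Luminescence end-point read 10 min after Bright-Glo addition at room temperature.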
ClpP mod – qHTS Assay for Activators of ClpP; ATP-dependent Clp protease proteolytic subunit (Bacillus subtilis (strain 168)), P80244; purified B. subtilis ClpP, FRET peptide cleavage, 20 min; Potency, µM (series often up to 57.5 µM), without a hit: top-dose activity change, negative = active; hit rate 1.9% among 340,000; AID 651965, 2013; active = well fitted falling curve with a large enough effect; inconclusive = small, poorly fitted or top-dose-only effect; inactive = no such curve, though single readings can be large or run the other way; note: potency is the fitted concentration of half-maximal effect; the source files actives as falling curves though it sought activators and does not explain the sign; nearly all actives have a fitted effect of over 65% in size
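ClpP 10 microg/mL final, pH 8 Tris/KCl buffer with BSA, glycerol, Tween-20; compound pinned in; FRET-FV substrate; RT 20 min; Ex320/Em430; ΔFRET vs ADEP 5.8 microM, DMSO, no enzyme.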
* marks the source's active call; other numbers are inactive results; ? = inconclusive; / = not tested or not shown; [ ] = another dose, or the depositor's remark. Unless noted, calls come from the whole dose curve; as a rule, active = well fitted curve in the direction sought with a large enough effect; inconclusive = small, poorly fitted or top-dose-only effect, or another doubt; inactive = no such curve, though single readings can be large; an effect the other way counts as inactive or inconclusive.

SMILES	CBFb-RUNX1 inh	Apoferritin bind	N370S GC mod	a7 integrin act	Glioma ERSR ind	ClpP mod
O=C1CCCC2=C1C1(CCCC1)N=C(Nc1nc3ccccc3s1)N2	0%	-5%	27%	12%	-5%	28µM*
Cc1ncc2c(c1CNC(=O)/C=C/c1cccs1)CCN(C(=O)c1ccc3c(c1)OCCO3)C2	/	/	/	/	-2%	/
Cn1cccc1C(=O)NC(=O)COC(=O)CC12CC3CC(CC(C3)C1)C2	-11%	?	13%	-20%	-3%	1%
O=C(CCN=C1NS(=O)(=O)c2ccccc21)OCc1nnc(-c2ccc([N+](=O)[O-])cc2)o1	/	/	/	-3%	-5%	28µM*
CCc1nc(N)c(C#N)c(-c2ccc(F)cc2)c1C	1%	1%	-1%	24%	-4%	28µM*
CCN1CCN(c2oc(-c3ccc(OC)cc3)nc2C#N)CC1	/	/	/	-23%[7.66 µM]	1%	3.2µM*
CCC1(C2CCN(Cc3cccc(Cl)c3)CC2)NC(=O)N(CC2COc3ccccc3O2)C1=O (stereo not drawn)	/	/	/	/	-3%	/
Nc1nccc(-c2ccc(-n3cnc4ccccc43)cc2)n1	12%	-9%	3%	11µM*	0%	/
CCN(CC)CCNC(=O)c1ccc2c(c1)NC(=O)C(CS(=O)(=O)Cc1cccc(Br)c1)N2 (stereo not drawn)	/	?	/	/	-3%	7.9µM*
O=C(CCN1CCN(c2ccccc2F)CC1)Nc1ccccc1F	3%	-10%	-3%	4%	-1%	16µM*
COC(=O)c1sccc1-c1ccc(C(=O)Nc2cccc(Cl)c2)o1	0%	-19%	22%	29%	5%	357%
CCC1CCCN1Cn1cnc2c([nH]c3ccccc32)c1=O (stereo not drawn)	-1%	-5%	-8%	0%	1%	25µM*
CCOC(=O)c1sc(NC(=O)Nc2cccc(Cl)c2)cc1C	-13%	-4%	22%	-60%	4%	32µM*
COC(=O)C1=CN(CC2CCCO2)C=C(C(=O)OC)C1c1cc(OC)c(OC)c(OC)c1 (stereo not drawn)	7%	190%	?	-11%	1%	25µM*
COc1ccccc1C(=O)NCC(=O)N=Nc1c(O)n(C(C)C)c2ccccc12	/	-1%	2%	11µM*	-3%	0%
CCOc1ccc(N2CC(C(=O)N3CCN(c4ccccn4)CC3)CC2=O)cc1 (stereo not drawn)	/	/	-3%	15%	-1%	20µM*
COc1ccc(-c2nc3cc(NC(=O)Cc4ccc(OC)c(OC)c4)ccc3o2)cc1	9%	-11%	11%	1%	-1%	14µM*
C=C(NNC(C)=O)c1ccc(O)cc1	/	/	/	/	-3%	4%
Cc1cccc(Cn2c(C)c(C)c3cc(C(=O)NCCN4CCOCC4)ccc32)c1	/	4%	?	-29%	-6%	?
Cc1ccc(SC/C(O)=C(\C#N)c2nc3ccccc3s2)cc1	4%	6%	3%	-9%	13%	25µM*
COC(=O)[C@@H]1C[C@@H](NC(=O)c2cccc3c(C)c(C)[nH]c23)CN1Cc1cccc2ccccc12	/	/	/	/	-3%	/
O=C(/C=C/c1ccccn1)NCC1Cc2cccc(-c3ncccn3)c2O1 (stereo not drawn)	/	/	/	/	0%	/
Cc1cc(Cn2cnc3c(cnn3C(C)(C)C)c2=O)ccc1F	/	/	/	/	0%	/
Cc1c(C(=O)N2CCCCC2)c(S(=O)(=O)Nc2cccc(Br)c2)c(C)n1C	/	-22%	5%	10µM*	-1%	2%
Cc1c(C)n(Cc2ccccc2)c2ccc(C(=O)NCCc3ccccc3Cl)cc12	/	62%	/	/	-1%	16µM*
SMILES	CBFb-RUNX1 inh	Apoferritin bind	N370S GC mod	a7 integrin act	Glioma ERSR ind	ClpP mod
Cc1ccccc1C1(CC(=O)N2CCC[C@H]2C(N)=O)CC(=O)N(C2CCCC2)C1=O (stereo partly drawn)	/	/	/	/	0%	/
CCC1CN(S(=O)(=O)c2cc(-c3onc(C)c3C)ccc2C)c2cc(Cl)ccc2O1 (stereo not drawn)	/	26%	/	/	-2%	1%
CC1CCN(c2oc(-c3ccccc3Cl)nc2C#N)CC1	?	130%	9%	12%	4%	28µM*
C/C(CC(=O)Nc1cccc2c1CCCC2)=N\NC(=O)c1ccccc1N	-5%	-6%	-10%	12%	3%	28µM*
Cc1c(C(=O)NCCCc2ccncc2)cnn1-c1nccc(-c2ccccc2F)n1	/	/	/	/	-5%	/
CCOC(=O)CSc1nc(N)c(C#N)c(-c2cccs2)c1C#N	0%	55%	-2%	17%	-6%	-16%
NS(=O)(=O)c1ccc(NC(=O)COC(=O)C2(c3ccccc3F)CCCC2)cc1	-16%	0%	-14%	29%	-2%	25µM*
O=C(OCCN=C1NS(=O)(=O)c2ccccc21)C1CC(=O)N(c2ccc3ccccc3c2)C1 (stereo not drawn)	-1%	?	3.5µM*	21%	-4%	0%
CCN1CCCC1Cn1cnc2c([nH]c3cccc(Cl)c32)c1=O (stereo not drawn)	0%	-15%	2%	-19%	-1%	32µM*
COC(=O)[C@@H]1CCCN1C(=O)c1c(OC)cc(=O)n2c1CCN(Cc1c(C)[nH]c3ccccc13)CC2	/	/	/	/	2%	/
CCN(C(=O)COC(=O)c1ccc2c(c1)OCO2)c1ccc(F)cc1	/	/	/	15%	-2%	28µM*
O=c1/c(=C/c2ccco2)sc2n1CN(c1cccc(Br)c1)CN=2	-2%	?	/	39%	0%	-3%
O=C(NCc1ccccc1)c1ccc(CSc2nc3cccnc3n2Cc2ccccc2F)cc1	/	-12%	/	/	-1%	?
CS(=O)(=O)c1ccccc1NC(=O)COc1ccccc1C(=O)Nc1ccccc1	/	/	/	/	/	-3%
CCCNC(=O)CN1C(=O)c2c(c3ccccc3n2C)C1c1ccc(OC)cc1 (stereo not drawn)	/	-11%	/	/	-2%	28µM*
Cc1nc(-c2coc3cc(O)c(C)cc3c2=O)cs1	5%	2%	-11%	4%	-11%	-25%
CCCS(=O)(=O)N1CCCC(C(=O)NCCc2ccccc2)C1 (stereo not drawn)	/	-9%	-6%	4%	-1%	/
O=C(Cc1ccc(OCc2ccccn2)cc1)NO	/	/	/	/	4%	-3%
COc1ccc(-c2cc(C(=O)N3CCN(c4cccc(C)c4C)CC3)c3ccccc3n2)cc1OC	/	/	8%	-38%	-1%	25µM*
COc1ccc(C(=O)c2sc(NC(C)C)nc2N)cc1OC	-2%	-24%	-19%	4%	-9%	25µM*
Cc1ccc(Oc2ccc(NC(=O)Cn3ccsc3=N)cc2)cc1	1%	13µM*	?	-47%	-1%	-1%
COc1ccc(NC(=O)N2CCN(C(=O)C(Cc3ccc(F)cc3)NC(C)=O)CC2)cc1 (stereo not drawn)	9%	-3%	-5%	17%	2%	32µM*

Source: PubChem BioAssay (National Center for Advancing Translational Sciences (NCATS))
